Measurements from PubChem BioAssay.
Calls of active or inactive are those of the source. Unless noted, how the calls were made is not given here.

How the values were obtained:
[1] = liver-stage malaria parasite load reduction – cell-based, known kinase inhibitor set, luminescence, hepatoma host viability (AID 624392); details: Plasmodium liver stage in hepatoma cells, luciferase luminescence, concentration not given here; liver cell % of control: measured here: host liver cell viability; parasite % of control: stronger effect = lower value;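 further: infected cells incubated roughly two days before readout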
[2] = altered dexamethasone sensitivity, NF-kB reporter, cell-based, luciferase, IL-1B stimulus (AID 624486); details: IL-1B + dexamethasone, luminescence; percent of negative control (+Dex): actives lie on both sides, concentration not given here; z-score: measured here: IL-1B alone, no Dex;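 on percent of negative control (+Dex): 100% = mean signal of vehicle control wells on the plate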
[3] = C. elegans survival during P. aeruginosa infection – whole organism (AID 651566);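 further: tested at 14 µM; sign flipped so higher z means a lower ratio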; details: C. elegans killed by P. aeruginosa, survival ratio
[4] = pro-inflammatory signaling induction in mouse macrophages – cell-based, murine, luminescence (AID 652131); details: murine macrophage pro-inflammatory reporter, stronger effect = higher value
[5] = biological target: Cellular tumor antigen p53 (Homo sapiens) (UniProt P04637); assay: GFP-p53 level modulators in HPV16+ cells – imaging, known kinase inhibitor set, EGFP/DsRed ratio (AID 1053116); details: GFP-p53 stability, stronger effect = higher value; EGFP object count: measured here: GFP-p53 positive objects count;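 further: cells exposed to compounds for 24 h at 37 °C before reading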
Chain of Cellular tumor antigen p53 (Homo sapiens) (P04637 whole entry, looked up): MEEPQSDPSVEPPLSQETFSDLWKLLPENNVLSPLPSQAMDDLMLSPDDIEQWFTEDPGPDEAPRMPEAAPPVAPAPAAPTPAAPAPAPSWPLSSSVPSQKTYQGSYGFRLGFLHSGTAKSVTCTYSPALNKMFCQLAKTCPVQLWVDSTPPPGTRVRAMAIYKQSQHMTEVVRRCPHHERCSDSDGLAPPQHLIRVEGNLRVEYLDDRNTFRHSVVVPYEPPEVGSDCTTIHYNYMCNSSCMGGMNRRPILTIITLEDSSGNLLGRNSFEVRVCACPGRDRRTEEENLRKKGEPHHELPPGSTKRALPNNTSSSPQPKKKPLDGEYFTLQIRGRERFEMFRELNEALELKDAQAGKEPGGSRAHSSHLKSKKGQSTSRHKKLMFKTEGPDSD

[6] = inducers of IRF3 signaling, differentiated THP-1 – cell-based, PMA-stimulated THP-1, luminescence (AID 1053176); details: PMA-differentiated THP-1, IRF3 reporter luminescence; stronger effect = higher value
[7] = MELAS cybrid and Rieske KO viability enhancers – cell-based, MELAS cybrids, Rieske KO mouse fibroblasts, CellTiter-Glo, primary screen (AID 1508586;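 active means mean z-score across replicates of 1.96 or higher in either the MELAS or the Rieske mutant cell line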;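 further: z relative to plate mean and SD of compound and empty wells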); details: low glucose
[8] = MELAS cybrid survival, CellTiter-Glo 48 h, stronger effect = higher value
[9] = Rieske KO mouse fibroblast survival, CellTiter-Glo 72 h

Compound | liver cell % of control [1] | parasite % of control [1] | percent of negative control (+Dex) [2] | z-score [2] | z-score [3] | z-score [4] | EGFP object count [5] | EGFP/DsRed ratio [5] | fraction signal [6] | z-score [7, 8] | z-score [7, 9]
CN(C)CCOc1ccc(-c2cc(-c3ccc4c(c3)CC/C4=N/O)c(-c3ccncc3)o2)cc1 | 77.4% | 441% (inactive) | 130% (inactive) | 0.59 | 0.205 (inactive) | -0.386 (inactive) | 48 | 1.74 (active) | 0.045 (inactive) | 0.463 (inactive) | -0.429
CCN1CCC(CC(=O)NC2NNC3NNC(c4cccc(F)c4F)CC32)CC1 (centres undefined) | 80.9% | 32.2% (inactive) | 118% (inactive) | -0.095 | -0.285 (inactive) | 0.818 (inactive) | 25.5 | 0.256 (inactive) | -0.004 (inactive) | -0.762 (inactive) | -0.436
COc1cccc(-n2nc(C)c3c(N/N=C(\C)c4ccncc4)ncnc32)c1 | 114% | 124% (inactive) | 100% (inactive) | 0.765 | 0.74 (inactive) | -0.201 (inactive) | 2 | 0.0826 (inactive) | -0.0005 (inactive) | -0.775 (inactive) | -0.494
O=C1NC(=O)C(N2CCc3ccccc32)=C1c1ccc(Cl)cc1 | 86.6% | 138% (inactive) | 74% (inactive) | -1.47 | -1.35 (inactive) | -0.315 (inactive) | 4 | 0.106 (inactive) | -0.0285 (inactive) | -0.729 (inactive) | 0.357
O=S1CCN(Cc2ccc(-c3ccc4ncnc(Nc5ccc(OCc6ccccc6)c(Cl)c5)c4c3)o2)CC1 | 98.4% | 108% (inactive) | 77% (inactive) | -0.87 | 0.67 (inactive) | 1.11 (inactive) | 5 | 0.0559 (inactive) | -0.0035 (inactive) | 1.05 (inactive) | -0.081
CCc1nn2ncccc2c1-c1ccnc(NC2CC2)n1 | 131% | 61.2% (inactive) | 102% (inactive) | -0.225 | 0.555 (inactive) | -0.174 (inactive) | 3.5 | 0.117 (inactive) | 0.007 (inactive) | -0.448 (inactive) | -0.208
CCOc1ccc2c(-c3ccnc(Nc4cc(OC)cc(C(F)(F)F)c4)n3)cnn2n1 | 65.9% | 254% (inactive) | 86.5% (inactive) | 1.62 | -0.445 (inactive) | 0.258 (inactive) | 6 | 0.102 (inactive) | -0.001 (inactive) | 0.655 (inactive) | -0.17
CNC(=O)c1cc(-c2ccc(F)cc2)cc(-c2ccc(S(=O)(=O)N3CCCC3)cc2)c1N | 102% | 80.4% (inactive) | 92% (inactive) | -0.05 | 0.5 (inactive) | -0.377 (inactive) | 6.5 | 0.244 (inactive) | -0.007 (inactive) | -0.388 (inactive) | -0.623
Clc1ccc(CNc2nccc(-c3cnn4ncccc34)n2)cc1 | 78.2% | 176% (inactive) | 26.5% (active) | -7.22 | 0.125 (inactive) | -1.14 (inactive) | 1 | 0.0281 (inactive) | 0 (inactive) | 0.484 (inactive) | -0.266
Cc1cc(Cl)cc2c(N=Nc3ccc(S(N)(=O)=O)cc3)c(O)[nH]c12 | 94.4% | 139% (inactive) | 100% (inactive) | 0.945 | -0.145 (inactive) | -0.3 (inactive) | 2.5 | 0.092 (inactive) | -0.0045 (inactive) | 0.0201 (inactive) | -0.605
Cc1nnc(-c2ccc(C)c(-c3ccc(C(=O)NCc4ccc(Cl)cc4)cc3)c2)o1 | 161% | 31.3% (inactive) | 106% (inactive) | 1.07 | 0.9 (inactive) | -0.451 (inactive) | 2 | 0.079 (inactive) | -0.0105 (inactive) | -0.978 (inactive) | -0.533
CCc1nccc2c1nc(-c1nonc1N)n2CC | 89.7% | 130% (inactive) | 67% (inactive) | -2.37 | -0.475 (inactive) | -0.569 (inactive) | 2.5 | 0.0232 (inactive) | 0.005 (inactive) | 0.0182 (inactive) | -0.326
CC(C)c1ccc(-c2cc(C3CNNC3c3ccccn3)ccn2)cc1 (centres undefined) | 100% | 117% (inactive) | 95.5% (inactive) | 0.855 | 0.505 (inactive) | 0.704 (inactive) | 2 | 0.021 (inactive) | -0.0085 (inactive) | 0.0399 (inactive) | -0.129
Nc1nc(-c2cccc(Cl)c2)c(-c2ccc3ncccc3n2)s1 | 156% | 115% (inactive) | 103% (inactive) | 0.42 | -1.02 (inactive) | -0.477 (inactive) | 2.5 | 0.0471 (inactive) | -0.0045 (inactive) | 0.115 (inactive) | -0.0691
CN1CCN(CCCNc2nc3ccc(Oc4ccc(NC(=O)Nc5cc(C(F)(F)F)ccc5F)cc4)cc3[nH]2)CC1 | 95.2% | 94.4% (inactive) | 97.5% (inactive) | 0.025 | -0.94 (inactive) | 1.21 (inactive) | 3.5 | 0.103 (inactive) | -0.0045 (inactive) | -0.0444 (inactive) | -0.286
Cc1cc(-c2ccco2)cc(C)c1/C=C/c1cncc(-c2nn[nH]n2)c1 | 90.5% | 119% (inactive) | 94% (inactive) | 0.125 | 0.545 (inactive) | 4.88 (inactive) | 3.5 | 0.0973 (inactive) | -0.008 (inactive) | -1.12 (inactive) | -0.188
NS(=O)(=O)c1ccc(-c2cc3ccncc3cc2OCc2ccccc2)cc1 | 218% | 144% (inactive) | 81% (inactive) | -1.8 | -0.345 (inactive) | 6.56 (active) | 4.5 | 0.0743 (inactive) | -0.005 (inactive) | -0.151 (inactive) | -0.251
NC(=O)c1sc(-n2cnc3ccc(C(F)(F)F)cc32)cc1OCc1ccccc1Br | 104% | 160% (inactive) | 98.5% (inactive) | 0.57 | -0.455 (inactive) | -0.965 (inactive) | 4 | 0.119 (inactive) | 0.007 (inactive) | -0.166 (inactive) | -0.246
COc1cccc(-n2ncc3c(N/N=C/c4cccc(F)c4)ncnc32)c1 | 106% | 81% (inactive) | 93.5% (inactive) | 0.615 | -0.05 (inactive) | -0.183 (inactive) | 5 | 0.0775 (inactive) | 0.0035 (inactive) | 1.45 (inactive) | -0.242
COc1cccc(/C=N/Nc2ncnc3c2cnn3-c2cccc(OC)c2)c1 | 96.7% | 107% (inactive) | 91.5% (inactive) | -0.3 | -0.385 (inactive) | 0.307 (inactive) | 9 | 0.222 (inactive) | 0.0045 (inactive) | 0.209 (inactive) | -0.582
CNC(=O)c1cncc(/C=C/c2c(C)cccc2C)c1 | 106% | 86.6% (inactive) | 91.5% (inactive) | 0.11 | 0.025 (inactive) | -0.466 (inactive) | 4 | 0.149 (inactive) | 0.0135 (inactive) | 1.23 (inactive) | 0.0124
Cn1c(-c2nonc2N)nc2cnccc21 | 87.4% | 106% (inactive) | 70.5% (inactive) | -2.13 | -0.36 (inactive) | -0.113 (inactive) | 4.5 | 0.0787 (inactive) | -0.0065 (inactive) | -0.058 (inactive) | -0.308
CC(C)c1ccc2c(N=Nc3ccc(S(N)(=O)=O)cc3)c(O)[nH]c2c1 | 93.4% | 160% (inactive) | 94% (inactive) | 0.03 | 0.635 (inactive) | -0.919 (inactive) | 4 | 0.177 (inactive) | -0.0065 (inactive) | -0.58 (inactive) | -0.254
NCc1ccc(-n2c(-c3nonc3N)nc3cnccc32)cc1 | 104% | 162% (inactive) | 58% (inactive) | -3.59 | -0.655 (inactive) | -1.05 (inactive) | 1 | 0.0079 (inactive) | 0.003 (inactive) | -0.95 (inactive) | -0.216
CN(C)CCCNc1nccc(-c2c(-c3ccc(F)cc3)nn3cc(C(F)(F)F)ccc23)n1 | 98.2% | 96.1% (inactive) | 93.5% (inactive) | 0.05 | 0.5 (inactive) | 2.64 (inactive) | 4 | 0.104 (inactive) | -0.008 (inactive) | 0.443 (inactive) | -0.332
Cc1ccc(NC(=O)CC2CC2)cc1-c1ccc(C(=O)NCC2CC2)cc1 | 75.5% | 149% (inactive) | 98.5% (inactive) | 0.735 | -1.18 (inactive) | 0.093 (inactive) | 6 | 0.154 (inactive) | -0.006 (inactive) | -0.893 (inactive) | -0.555
Nc1nc(-c2ccc(F)cc2)c(-c2ccc3ncccc3n2)s1 | 158% | 131% (inactive) | 85.5% (inactive) | 0.965 | -0.035 (inactive) | -0.162 (inactive) | 6 | 0.152 (inactive) | -0.002 (inactive) | 0.38 (inactive) | 0.128
CCn1c(-c2nonc2N)nc2c(C#CC(C)(C)O)nc(OCCNC)cc21 | 78.2% | 239% (inactive) | 83.5% (inactive) | -0.295 | 1.3 (inactive) | -0.135 (inactive) | 10.5 | 0.224 (inactive) | -0.006 (inactive) | -0.95 (inactive) | -0.363
c1cnn2ncc(-c3ccnc(Nc4ccc5c(c4)OCCO5)n3)c2c1 | 141% | 14% (inactive) | 5% (active) | -9.09 | 0.965 (inactive) | -1.27 (inactive) | 2.5 | 0.105 (inactive) | -0.0005 (inactive) | 0.529 (inactive) | 0.76
